The full list was thinned out, with hits kept by preference.
EZH2 inh – EZH2/PRC2 methyltransferase inhibitors, primary screen, biochemical, DELFIA time-resolved fluorescence, single point; Histone-lysine N-methyltransferase EZH2 (Homo sapiens), Q15910; PRC2 H3K27 methylation, DELFIA TRF, 1 h; hit rate 0.35% among 57,000; inhibition, % at 12.5 µM; AID 651548, 2012;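 active means mean inhibition of replicates at least 50% and every single replicate also reaching 50%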;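 further: dimethyl H3K27 on biotinylated H3 21-44 peptide detected by antibody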
Target sequence (Q15910 whole entry, looked up): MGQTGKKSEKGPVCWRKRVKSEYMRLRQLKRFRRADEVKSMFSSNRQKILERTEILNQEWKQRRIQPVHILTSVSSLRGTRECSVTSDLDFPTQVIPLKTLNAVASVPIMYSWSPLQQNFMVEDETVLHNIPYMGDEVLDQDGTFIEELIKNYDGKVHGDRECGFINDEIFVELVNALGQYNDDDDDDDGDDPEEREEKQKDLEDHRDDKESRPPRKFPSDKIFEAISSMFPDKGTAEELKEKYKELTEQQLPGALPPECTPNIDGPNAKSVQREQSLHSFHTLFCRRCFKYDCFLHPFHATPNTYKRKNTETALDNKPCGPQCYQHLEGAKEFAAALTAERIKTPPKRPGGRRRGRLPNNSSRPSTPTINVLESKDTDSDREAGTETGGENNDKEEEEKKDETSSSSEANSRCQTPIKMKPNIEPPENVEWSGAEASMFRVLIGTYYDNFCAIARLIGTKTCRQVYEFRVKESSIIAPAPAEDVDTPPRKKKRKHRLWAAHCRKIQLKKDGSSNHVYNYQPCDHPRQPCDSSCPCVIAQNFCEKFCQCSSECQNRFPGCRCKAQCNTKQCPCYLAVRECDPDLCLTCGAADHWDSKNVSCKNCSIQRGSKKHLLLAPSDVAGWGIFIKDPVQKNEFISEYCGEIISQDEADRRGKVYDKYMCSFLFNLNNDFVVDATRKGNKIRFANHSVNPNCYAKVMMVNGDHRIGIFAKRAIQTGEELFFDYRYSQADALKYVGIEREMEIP
Numbers stand for hits; – = inactive.

SMILES | EZH2 inh
CC(Sc1nc(-c2ccccc2)c(C#N)c(=O)[nH]1)C(=O)Nc1cccc(Cl)c1 (stereo not given) | 63
C[C@@H]1CN([C@H](C)CO)C(=O)c2cccc(NC(=O)C3CC3)c2O[C@@H]1CN(C)S(=O)(=O)c1ccc(F)cc1 | –
C[C@H](CO)N1C[C@H](C)[C@@H](CN(C)Cc2ccccc2)Oc2ccc(NS(=O)(=O)c3cccs3)cc2C1=O | –
COc1ccc([Si](C)(C)[C@@H]2[C@@H](CC(=O)N3CCC[C@H]3CO)O[C@]3(C(=O)N(C)c4c(Br)cc(C)cc43)[C@H]2C)cc1 | –
C[C@H](CO)N1C[C@H](C)[C@H](CN(C)S(=O)(=O)c2ccc(F)cc2)Oc2ccc(NC(=O)CCN3CCOCC3)cc2CC1=O | –
C[C@@H](NC(=O)C[C@H]1C[C@@H]2c3cc(NC(=O)CC4CC4)ccc3O[C@@H]2[C@@H](CO)O1)c1ccccc1 | –
C[C@@H]1CC[C@]2(C(=O)O[C@@H]3O[C@H](CO)[C@@H](O)[C@H](O)[C@H]3O)CC[C@]3(C)C(=CCC4[C@@]5(C)C[C@@H](O)[C@H](O)C(C)(C)C5CC[C@]43C)C2[C@]1(C)O (stereo not given in full) | –
CCC(=O)N1C[C@@H](C)[C@H](OC)CN(C)C(=O)c2cc(NC(=O)c3ccccc3)ccc2OC[C@H]1C | –
CCCC#Cc1cnc2c(c1)C(=O)N([C@H](C)CO)C[C@H](C)[C@@H](CN(C)C(=O)CN1CCOCC1)O2 | –
O=C(O)c1cccc(CSc2n[nH]c(-c3ccc(Cl)cc3)n2)c1 | –
C[C@H]1[C@H](C)CC[C@]2(C(=O)O)CC[C@]3(C(=O)O)C(=CCC4[C@@]5(C)CC[C@H](O[C@@H]6O[C@@H](C)[C@H](O)[C@@H](O)[C@H]6O)C(C)(C)C5CC[C@]43C)[C@H]12 (stereo not given in full) | –
CC(C)NC(=O)N[C@@H]1CC[C@@H](CC(=O)O)O[C@@H]1CO | –
C[C@@H]1CN([C@H](C)CO)C(=O)c2cc(NC(=O)NC3CCCCC3)ccc2O[C@@H]1CN(C)S(=O)(=O)c1ccc(Cl)cc1 | –
S=C(Nc1cccc(Cl)c1)Nc1cc(-c2ccc(Cl)cc2)[nH]n1 | –
C[C@@H]1CN([C@@H](C)CO)C(=O)c2cc(C3=CCCCC3)cnc2O[C@@H]1CN(C)C(=O)NC1CCCC1 | –
O=C(O)c1cccc(CSc2nc(-c3ccc(Cl)cc3)cc(C(F)(F)F)n2)c1 | 50
O=C(N[C@@H]1CC[C@@H](CCNS(=O)(=O)c2ccc(F)cc2)O[C@@H]1CO)c1cccc(F)c1 | –
O=C(C[C@H]1CC[C@H](NC(=O)CCN2CCCCC2)[C@@H](CO)O1)NCc1ccc(Cl)c(Cl)c1 | –
CNC[C@H]1Oc2ccc(N(C)C)cc2C(=O)N([C@@H](C)CO)C[C@H]1C | –
C[C@@H]1CN([C@@H](C)CO)C(=O)c2cc(NS(=O)(=O)c3cccs3)ccc2O[C@H]1CN(C)Cc1ccc(-c2ccccc2)cc1 | 60
C[C@@H]1CCCCO[C@H](CN(C)CC2CCCCC2)[C@H](C)CN([C@H](C)CO)C(=O)c2cc(NC(=O)CCCN(C)C)ccc2O1 | –
Cc1cc(C(F)(F)F)nc(SCc2cccc(C(=O)O)c2)n1 | –
O=C(C[C@@H]1C[C@H]2c3cc(NC(=O)NC4CCCC4)ccc3O[C@H]2[C@@H](CO)O1)NCc1ccccc1F | –
Cc1ccc(/C=N/NC(=O)CCCCCCC(=O)Nc2ccccc2O)o1 | –
Cc1cccc(C(=O)O)c1NC(=O)C(C)Oc1ccc(Cl)cc1Cl (stereo not given) | –
SMILES | EZH2 inh
C[C@H]1CN([C@@H](C)CO)C(=O)c2cc(NS(=O)(=O)c3cccs3)ccc2O[C@@H]1CN(C)Cc1ccccc1 | –
O=C(C[C@@H]1C=C[C@H](NC(=O)c2ccccc2)[C@H](CO)O1)NCc1ccc(Oc2ccccc2)cc1 | –
Cc1cc(Oc2ccccc2)nc(SCC(N)=O)n1 | –
COc1cccc(C(=O)Nc2ccc3c(c2)C(=O)N(C)C[C@H](OC)[C@@H](C)CN(C(=O)C2CCCC2)[C@@H](C)CO3)c1 | –
O=c1cc(-c2ccc(O)c(O)c2)oc2c(C3O[C@H](CO)[C@H](O)[C@H](O)[C@H]3O)c(O)cc(O)c12 (stereo not given in full) | 81
CCCC#Cc1cnc2c(c1)C(=O)N([C@H](C)CO)C[C@H](C)[C@H](CN(C)C(=O)CN1CCOCC1)O2 | 95
C[C@@H]1O[C@@H](O[C@@H]2[C@@H](O)[C@H](OCCc3ccc(O)c(O)c3)O[C@H](CO[C@@H]3OC[C@](O)(CO)[C@H]3O)[C@H]2OC(=O)/C=C/c2ccc(O)c(O)c2)[C@H](O[C@@H]2OC[C@H](O)[C@H](O)[C@H]2O)[C@H](O)[C@H]1O | 68
COC(=O)c1ccccc1NC(=O)c1ccc(NC(=O)C(C)Oc2ccccc2)cc1 (stereo not given) | –
C[C@H]1O[C@@H](O[C@H]2CC[C@@]3(C)C(CC[C@]4(C)C3CC=C3C5CC(C)(C)CC[C@]5(C(=O)O)CC[C@]34C(=O)O)C2(C)C)[C@H](O)[C@@H](O)[C@H]1O (stereo not given in full) | –
C[C@H]1CN([C@@H](C)CO)C(=O)c2cc(C#CCN(C)C)cnc2O[C@@H]1CN(C)C(=O)Cc1cccnc1 | –
O=C(O)CCCC[C@@H]1SC[C@@H]2NC(=O)N[C@@H]21 | 99
COc1ccc(/C=C/C(=O)O[C@H]2[C@H](OC3C4O[C@]4(CO)[C@H]4C(O[C@@H]5O[C@H](CO)[C@@H](O)[C@H](O)[C@H]5O)OC=C[C@@H]34)O[C@@H](C)[C@H](O)[C@H]2O)cc1 (stereo not given in full) | –
COc1ccc(-c2cc(-c3cccs3)nc(SC(C(=O)O)c3ccccc3)c2C#N)cc1 (stereo not given) | 72
C[C@@H]1CN([C@H](C)CO)C(=O)CCCn2cc(nn2)CO[C@@H]1CN(C)C(=O)c1cc(-c2ccccc2)on1 | –
Cc1cc(=O)c2c(O)c3c(O)cc(O)c4c5c(O)cc(O)c6c(O)c7c(=O)cc(C)c8c1c2c(c34)c(c65)c78 | 64
CCC(=O)Nc1ccc2c(c1)C(=O)N(C)C[C@H](OC)[C@H](C)CN(C(=O)CN(C)C)[C@H](C)CO2 | –
C[C@@H]1CN([C@H](C)CO)C(=O)c2cc(NS(=O)(=O)c3cccs3)ccc2O[C@@H]1CN(C)Cc1ccccc1 | –
CCCC#Cc1cnc2c(c1)C(=O)N([C@@H](C)CO)C[C@@H](C)[C@H](CN(C)C(=O)CN1CCOCC1)O2 | –
CC(C)NC(=O)N(C)C[C@@H]1Oc2ncc(C#CC(C)(C)O)cc2C(=O)N([C@H](C)CO)C[C@@H]1C | –
C[C@@H]1CCCCO[C@@H](CN(C)Cc2ccccc2)[C@H](C)CN([C@H](C)CO)C(=O)c2cc(NC(=O)CCCN(C)C)ccc2O1 | –
Cc1ccc(S(=O)(=O)N(C)C[C@@H]2OCCCC[C@H](C)Oc3ccc(N(C)C)cc3C(=O)N([C@@H](C)CO)C[C@H]2C)cc1 | –

Bioassay records as filed in PubChem BioAssay.
